The target in assay [1] is T1, Aspartate--tRNA(Asp/Asn) ligase (Mycobacterium tuberculosis (strain ATCC 25618 / H37Rv)) (UniProt P9WFW3). Note: in the data most compounds retested in dose-response had high values.
T1 sequence (whole entry): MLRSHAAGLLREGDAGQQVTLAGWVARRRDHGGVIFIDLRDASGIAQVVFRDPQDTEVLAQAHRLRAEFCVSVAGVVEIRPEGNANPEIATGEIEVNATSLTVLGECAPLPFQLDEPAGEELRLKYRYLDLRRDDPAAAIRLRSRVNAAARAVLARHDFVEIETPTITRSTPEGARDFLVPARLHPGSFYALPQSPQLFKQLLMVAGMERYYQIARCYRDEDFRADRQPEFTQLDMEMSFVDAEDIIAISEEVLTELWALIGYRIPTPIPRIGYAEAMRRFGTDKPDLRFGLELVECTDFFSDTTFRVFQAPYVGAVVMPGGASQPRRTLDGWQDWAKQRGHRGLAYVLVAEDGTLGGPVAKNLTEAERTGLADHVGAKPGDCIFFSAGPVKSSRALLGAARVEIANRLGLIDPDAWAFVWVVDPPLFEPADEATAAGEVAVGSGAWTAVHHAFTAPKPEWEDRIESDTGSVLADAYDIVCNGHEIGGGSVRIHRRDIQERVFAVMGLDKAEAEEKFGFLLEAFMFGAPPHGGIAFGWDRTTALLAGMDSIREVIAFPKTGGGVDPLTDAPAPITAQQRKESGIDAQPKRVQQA
Nature of the assay: Assay for Asp RNA synthetase-1 from Mycobacterium tuberculosis. On the set-up: scale not given: direction of the effect not stated beside the values. Particulars: 30 µM. It is filed as functional.

The target of assay [2] is Shiga toxin 2 (Escherichia coli O157:H7) (UniProt P09385+P09386). Nature of the assay: E. coli 0.157:H7 Shiga Toxin SOP - stx2 screening assay. The assay is classed as functional. On the set-up: scale not given: direction of the effect not stated beside the values. Particulars: 30 µM.

On to `CNc1cc2c(nn1)CCN(C(=O)c1cc(F)cc(F)c1)C2`, for which the results for the Percent Effect in assay [1] and in assay [2] were -0.49% and 12.4%, respectively.
For the molecule `CCOC(=O)CCC(=O)NC(C)c1ccc(NC(=O)CC)cc1` (stereo unspecified), the Percent Effect is -8.03% in assay [1] and -0.224% in assay [2].
On to `O=C(NCC1CCN(C(=O)c2ccoc2)CC1)c1ccccc1Br`, for which the figures for the Percent Effect in assay [1] and in assay [2] were -6.27% and 3.64%, respectively.
Taken in the same sequence, the figures for `CC(C)n1cc(S(=O)(=O)N2CCCCC2)cn1` were -0.668% and -17.6%.
Consider `COc1ccccc1S(=O)(=O)N1CCC(Oc2cccnn2)CC1`, for which the Percent Effect is -2.24% in assay [1] and -12.5% in assay [2].
Regarding `COc1cc(N2C[C@@H]3COC[C@]3(COc3ccc(C#N)cn3)C2)ncn1`, the Percent Effect was -1.45% in assay [1] and 11.9% in assay [2].
In the case of `Cc1csc(C2CCCCN2C(=O)CN(C)Cc2ccccc2)n1` (stereo unspecified), the Percent Effect is -3.92% in assay [1] and 8.13% in assay [2].
As to `Cc1ccccc1C(=O)N1CCC(n2nnc3cc(F)ccc32)CC1`, the Percent Effect in assay [1] is -5.01%; in assay [2] it was -1.06%.
`Cc1cc(C)n(CC2CN(Cc3nnsc3Cl)CCO2)n1` (stereo unspecified): the Percent Effect was -1.81% in assay [1] and 31.3% in assay [2].
On to `CC(=O)N1CCCN(C(=O)NCCc2cc(Cl)cc(Cl)c2)CC1`, for which the Percent Effect in assay [1] is -1.44%; in assay [2] it was -10%.
On to `CN(C)S(=O)(=O)c1ccc(CN2CCCC2CO)o1` (stereo unspecified), for which the Percent Effect in assay [1] was -0.169%; in assay [2], 24%.
Regarding `O=C(N1CCOCC1)[C@@]12CCO[C@@H]1CCN(Cc1ccccc1F)C2`, the Percent Effect in assay [1] was -6.79%; in assay [2] it was -21.7%.
On to `O=C(NCC1CC1)Nc1cnc2cc(Cl)ccc2c1O`, for which the Percent Effect is -0.223% in assay [1] and -0.695% in assay [2].
For `COC[C@@]12CC[C@@H](N3CCOCC3)C[C@H]1CCN(c1ncccc1Cl)C2`, the Percent Effect in assay [1] is -2.31%; in assay [2] it was 23%.
Turning to `O=C(Nc1nccs1)N1CCCC(N2CCNC2=O)C1` (stereo unspecified), the Percent Effect was 0.977% in assay [1] and -10.1% in assay [2].
In the case of `Cc1csc(N2CCN(C(=O)CCn3cncn3)CC2)n1`, the Percent Effect is -4.23% in assay [1] and -2.86% in assay [2].
In the case of `Cc1ncccc1OC1(C(=O)NCCNc2ccccc2)CCNCC1`, the results for the Percent Effect in assay [1] and in assay [2] were -0.792% and 6.67%, respectively.
In the case of `Cc1ccc(CS(=O)(=O)N2CC[C@H]3[C@H]2CCN3C)cc1`, the Percent Effect was -3.51% in assay [1] and -4.23% in assay [2].

The record behind these values is ChEMBL document CHEMBL3988442, “University of Dundee, Small-Polar-MMV Screening Library” (2021).
